# Measured values reported in PubChem BioAssay AID1950 (The Scripps Research Institute Molecular Screening Center, 2009).
# The campaign covered roughly 300,000 compounds. About 1,000 (0.33%) were called active. Many of the other results were omitted from the sample, so actives are more common in it than they were. A number with no mark means an inactive call. Rule as the data show it: active = inhibition above about 28%; inactive = the rest.
# Test system: EBNA-1 (Epstein-Barr virus nuclear antigen 1), Human herpesvirus 4
# Test: EBNA-1 DNA-binding inhibitors, primary screen, biochemical, fluorescence polarization (AID 1950)
# Settings: at 14.8 µM, stronger effect = higher value
row,Compound,inhibition
1,COc1cc(Nc2nc3ccc(Cl)cc3n3cnnc23)cc(OC)c1OC,2.08%
2,CCc1ccccc1OCC(=O)Nc1ccc2c(c1)OCCO2,-5.94%
3,N#Cc1nc(N)nc(N(c2ccccc2)c2ccccc2)n1,32.2% (active)
4,COc1ccc(C)cc1NC(=O)NCc1ccccn1,110% (active)
5,Cc1ccc(-c2nn(-c3ccccc3)cc2/C=C2\SC(=S)N(CCCCCC(=O)O)C2=O)o1,29.3% (active)
6,CCn1c(/C=C/Nc2ccccc2)[n+](CC)c2ccc(C(=O)OCC(F)(F)F)cc21,-1.72%
7,CC(C)OC(=O)c1ccc(COc2ccc3ccc(=O)oc3c2)o1,0.87%
8,O=C(NCc1ccccc1)C1=C[C@@H](c2ccccc2)C[C@@H](OCCCCO)O1,-2.36%
9,Cc1cccc(N2Cc3ccccc3C2=NC(=O)c2ccc(Cl)nc2)c1,17.6%
10,COc1ccc(NC2CCCN(C(=O)c3ccncc3)C2)cc1 (stereo not drawn),5.52%
11,O=C(C1CCC1)N1CCc2cc(S(=O)(=O)NCc3cccnc3)ccc21,8.39%
12,O=C(Cn1c(NCCO)nc2ccccc21)c1ccc(Cl)cc1Cl,-13.3%
13,COc1ccc(CCNC(=S)N2CCN(S(=O)(=O)c3ccc(F)cc3)CC2)cc1,34.3% (active)
14,COc1ccc(-c2cc(=O)oc3cc(OCC(=O)N(C)C4CCS(=O)(=O)C4)ccc23)cc1 (stereo not drawn),-3.28%
15,O=[N+]([O-])c1cccc(S(=O)(=O)N2CCCCCC2)c1,1.71%
16,C=CCN(c1ccc(Cl)cc1)S(=O)(=O)c1cccc(C(=O)OCC(=O)N(C)C)c1,11.1%
17,CCC(=O)c1ccc(OC(=O)/C=C/c2cc(OC)c(OC)c(OC)c2)cc1,6.75%

row,Compound,inhibition
1,Cc1cccc(C(=O)OCC(=O)Nc2sc3c(c2C#N)CCC3)c1,3.25%
2,CCOc1ccc(C(C(=O)NCCOC)N(CCOC)C(=O)CCC(=O)Nc2ccccn2)cc1 (stereo not drawn),-5.61%
3,C/C(=N\NC(=S)NCc1ccccc1)c1ccc(Cl)cc1,-0.89%
4,COc1ccc(CCNC(=S)N2CCN(S(=O)(=O)c3ccc(Cl)cc3)CC2)cc1,7.36%
5,Cc1ccc(O)c(-c2cc(C(=O)Nc3c(C)n(C)n(-c4ccccc4)c3=O)[nH]n2)c1,8.89%
6,Cc1ccc(O)c(/C=N/NC(=O)COc2ccc3c(C)cc(=O)oc3c2)c1,27.9% (active)
7,O=C(COC(=O)c1ncc(Cl)c(Cl)c1Cl)NCc1cccs1,4.36%
8,Cc1cccc(C(=O)Nc2ccc3c(c2)C(=O)N(CC(C)C)C3=O)c1,-2.99%
9,COCCNC(=O)c1onc(CSc2cccc(C)c2)c1C(=O)O,-0.97%
10,CN(C)[C@@H]1C(=O)C(C(N)=O)=C(O)[C@@]2(O)C(=O)C3=C(O)c4c(O)ccc(Cl)c4[C@@H](O)[C@H]3C[C@@H]12,14.1%
11,O=[N+]([O-])c1cc(S(=O)(=O)Nc2cccc(Cl)c2)ccc1N=Nc1c(O)[nH]c2ccccc12,-1.48%
12,CC(=O)c1cc2c(cc1NC(=O)Cn1nc(-c3ccc(F)cc3)ccc1=O)OCO2,-3.93%
13,Cc1nc2ccc(S(=O)(=O)N(C)CC(=O)NC(C)c3ccccc3)cc2s1 (stereo not drawn),-7.08%
14,COc1cccc(N(CC(=O)Nc2cccc(F)c2)S(C)(=O)=O)c1,-2.72%
15,COc1ccc(CCn2c(NN=C3CCCC3)nc3c2c(=O)[nH]c(=O)n3C)cc1,1.13%
16,CCOC(=O)c1ccc[n+](CC(=O)Nc2ccccc2OC(F)F)c1,-2.1%
